Compound activity: PubChem, National Center for Advancing Translational Sciences (NCATS)
KB-3-1 cytotox = qHTS assay for MDR1-selective chemotherapeutics: Primary screen using the parental adenocarcinoma cell KB-3-1; KB-3-1 viability, CellTiter-Glo ATP luminescence, 72 h; AID 1347075, 2019; 400,000 compounds, 1.4% hits; Potency, µM (highest dose often 46.1 µM), hits mostly cytotoxic; also: potency is read from the fitted curve at half-maximal effect; nearly all actives have a fitted effect of over 60% in size
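Cells are dispensed, compounds pinned in, plates held at 37 °C for 72 h, then CellTiter-Glo is added and luminescence read after 10 minutes. Cell line: parental KB-3-1 in phenol-red-free DMEM, 10% FBS.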
Nrf2 inh = Nrf2 qHTS screen for inhibitors. A549 ARE-Fluc reporter, luciferase luminescence, 18-24 h. Potency, µM (top dose mostly 46 µM), for the others: top-dose activity change, negative = inhibition, most hits filed as inhibitors. 360,000 compounds, 2.1% hits. AID 504444, 2011; also: potency is read from the fitted curve at half-maximal effect; nearly all actives have a fitted effect of over 60% in size
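Two sequential reads on A549 ARE_Fluc cells exposed to compound for 18-24 h: a CellTiter-Fluor fluorescence read for viability, then a luciferase luminescence read for Nrf2/ARE activity.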
PI4K2A block = qHTS for small molecular inhibitors of PI4K2A. 420,000 compounds, 0.13% hits. activity change, negative = inhibition, % at 76.9 µM. Phosphatidylinositol 4-kinase type 2-alpha (Homo sapiens), Q9BTU6. purified PI4K2A, ADP-Glo luminescence, 1 h; stronger effect = lower value; in the data active = activity change below about -50%; inconclusive = mostly about -30% to -49%;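 also: -100% = wells without enzyme as full effect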
Target sequence (Q9BTU6 whole entry, looked up): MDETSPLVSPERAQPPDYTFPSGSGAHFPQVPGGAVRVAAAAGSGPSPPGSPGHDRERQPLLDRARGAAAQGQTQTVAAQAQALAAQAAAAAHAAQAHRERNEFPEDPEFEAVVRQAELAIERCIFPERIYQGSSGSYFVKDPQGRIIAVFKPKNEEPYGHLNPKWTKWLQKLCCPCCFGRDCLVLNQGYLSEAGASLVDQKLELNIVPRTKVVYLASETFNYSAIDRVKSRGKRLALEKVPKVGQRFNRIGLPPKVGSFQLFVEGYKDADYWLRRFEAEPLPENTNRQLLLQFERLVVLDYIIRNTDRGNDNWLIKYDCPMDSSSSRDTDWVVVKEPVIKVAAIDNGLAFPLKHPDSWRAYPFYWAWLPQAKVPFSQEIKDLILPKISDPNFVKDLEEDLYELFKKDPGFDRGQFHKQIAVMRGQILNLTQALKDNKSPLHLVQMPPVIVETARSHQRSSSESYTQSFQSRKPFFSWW
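PI4K2A activity was measured by ADP-Glo luminescence: enzyme (4 ug/mL stock) and phosphatidylinositol (1.2 mM stock) in Tris pH 7.5/MgCl2/EGTA/Triton X-100 buffer were reacted with ATP (300 microM stock) for one hour at ambient temperature.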
KB-V1 cytotox = qHTS assay for MDR1-selective chemotherapeutics: Primary screen using the drug-selected MDR subline cells KB-V1; Potency, µM (top dose mostly 46.1 µM), usual class: cytotoxic; 400,000 compounds, 3.4% hits; KB-V1 MDR cells viability, CellTiter-Glo, 72 h; also: potency is read from the fitted curve at half-maximal effect; nearly all actives have a fitted effect of over 60% in size
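Cytotoxicity toward P-gp-expressing KB-V1 cells was determined as loss of CellTiter-Glo luminescence after 72 h at 37 degrees C. Compounds were tested in quantitative HTS format across a concentration range, with curves fitted to normalized data.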
A549 tox-1 = Nrf2 qHTS screen for inhibitors: counterscreen for cytotoxicity; A549 ARE-Fluc cells, CellTiter-Fluor viability, 18-24 h; Potency, µM (highest dose often 46 µM), inactives show top-dose activity change, negative = cytotoxicity, actives largely listed as inhibitors; 390,000 compounds, 0.16% hits; AID 504648, 2011; also: potency is read from the fitted curve at half-maximal effect
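A549 ARE-Fluc cells in 5% FBS OPTI-MEM, 5000 cells/well, rested 2 h then exposed to compounds in concentration-response for 18-24 h at 37 °C. Viability by CellTiter-Fluor fluorescence (Ex 405/Em 525) after 30 min; luciferase luminescence (BugLite, 15 min, RT) read afterwards.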
Giardia killer = Small Molecules that selectively kill Giardia lamblia: qHTS. Giardia lamblia trophozoite viability. 340,000 compounds, 0.15% hits. activity change, % at 7.66 µM, hits read low; in the data active = activity change below about -80%; inconclusive = between about -30% and that limit;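 also: parasites exposed to compound for two days anaerobically before the ATP read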
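Luminescence from cellular ATP indicates surviving trophozoites (100 cells/well) following 48 hrs anaerobic compound treatment at 37 deg C; signal develops 15-30 min at room temperature.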
FLuc enzyme inh = Nrf2 qHTS screen for inhibitors: Purified Fluc Biochemical Counterscreen for Hit Validation. shares compounds with Nrf2 inh. purified firefly luciferase, luminescence inhibition. Potency, µM (series often up to 57.5 µM), without a hit: at the top dose activity change, negative = inhibition, hits mostly inhibitors. 1,400 compounds, 4% hits; also: potency is read from the fitted curve at half-maximal effect; nearly all actives have a fitted effect of over 65% in size
A549 tox-2 = Nrf2 qHTS screen for inhibitors: A549 ARE-Fluc Cytotoxicity Counterscreen for Hit Validation; A549 ARE-Fluc cells, cytotoxicity counterscreen; shares compounds with Nrf2 inh; Potency, µM (series often up to 46.1 µM), without a hit: at the top dose activity change, negative = cytotoxicity, hits mostly inhibitors; 1,400 compounds, 2% hits;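 also: potency is read from the fitted curve at half-maximal effect; cells exposed to compounds for 18 to 24 hours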
ARE-Fluc inh = Nrf2 qHTS screen for inhibitors: Nrf2 A549 ARE-Fluc Confirmation Assay for Hit Validation | shares compounds with Nrf2 inh | A549 ARE-firefly luciferase reporter, luminescence | Potency, µM (highest dose often 46.1 µM), without a hit: top-dose activity change, negative = inhibition, usual class: inhibitors | 1,400 compounds, 74% hits; also: potency is read from the fitted curve at half-maximal effect; nearly all actives have a fitted effect of over 65% in size
The depositor's hits bear a star; i = inactive; ? = inconclusive; . = not tested or not shown; ! = not active in a repeat. Hits are enriched below; roughly 5.7% of the tested compounds scored in any of these assays. Unless noted, calls follow the shape of the dose curve; as a rule, active = well fitted curve in the direction sought with a large enough effect; inconclusive = small, poorly fitted or top-dose-only effect, or another doubt; inactive = no such curve, though single readings can be large; an effect the other way counts as inactive or inconclusive. Unless noted, % is scaled to controls: 0 for no effect and ±100 for the full control effect.

SMILES	KB-3-1 cytotox	Nrf2 inh	PI4K2A block	KB-V1 cytotox	A549 tox-1	Giardia killer	FLuc enzyme inh	A549 tox-2	ARE-Fluc inh
CCCCCCCCCCCCCCCC(=O)NCCc1c[nH]c2ccccc12	i	1%	3	i	0%	-7	.	.	.
CC(=O)Nc1cccc(-c2cnc(N)c(C(=O)c3cccnc3)n2)c1	?	5.2µM*	-10	i	?	11	-14%	-23%	.
Cc1ccc(N(CC2=NCCN2)c2cccc(O)c2)cc1	?	7.3µM*!	2	i	?	-14	-1%	-7%	10µM*
CCOC(=O)/C(=C\c1ccc(C)cc1)NC(=O)c1ccccc1	i	-4%	-3	i	-3%	22	.	.	.
O=C(Nc1ccc(S(=O)(=O)N2CCCC2)cc1)c1ccc(CN2CCOCC2)cc1	?	4.1µM*	3	?	-14%	3	-2%	-8%	8.2µM*
Cn1c(=O)c2cc(S(=O)(=O)N3CCN(c4ccc(F)cc4)CC3)ccc2n(C)c1=O	.	.	1	.	.	.	.	.	.
Cc1cc2c(=Cc3ccc(N(C)C)cc3)c3ccccc3n2[n+]1C	i	2.6µM*	-13	i	16µM*	-11	-22%	?	6.5µM*
Nc1ccc2c(c1)CN1C(=O)c3ccccc3C1=N2	.	.	i	.	.	.	.	.	.
Cc1cc(-c2nc3cccnc3s2)ccc1NS(=O)(=O)c1ccc2c(c1)OCCO2	i	?	0	i	6%	3	.	.	.
CCOc1ccc(/C=C/c2nc(C#N)c(N3CCN(c4ccc(OC)cc4)CC3)o2)cc1	.	17%	-6	.	3%	.	.	.	.
COc1cccc(NC(=O)N(Cc2cn(C)c3ccccc23)C2CCCCC2)c1	i	3.3µM*	0	i	?	.	-11%	?	?
CCCC[C@H]1CCCO[C@@](C(=O)NCc2ccc(C)o2)(C(F)(F)F)C1	.	0%	.	.	1%	-12	.	.	.
COc1ccc(/C=N\NC(=O)c2cccc(F)c2)cc1COc1ccccc1	i	1%	-4	?	-27%	23	.	.	.
CCN1C/C(=C/c2ccc(OC)c(O)c2)C(=O)/C(=C/c2ccc(OC)c(O)c2)C1	i	-6%	-3	?	-7%	-20	.	.	.
Cc1ccc(-n2nnnc2-c2cccnc2)cc1	i	7%	1	i	2%	-1	.	.	.
CCN(CC)C(=O)CC[C@@H]1CC[C@]2(CCCN(S(=O)(=O)c3ccccc3)C2)O1	.	.	4	.	.	.	.	.	.
COc1ccc(-c2cc(-c3nnc(SCC(=O)Nc4cccc(Cl)c4C)n3N)[nH]n2)cc1	.	.	-3	.	.	.	.	.	.
CCn1c2ccccc2c2cc(NC(=O)COC(=O)c3cccc(F)c3F)ccc21	.	.	-6	.	.	.	.	.	.
NC(=O)c1ccc2nc(-c3ccc(Oc4ccc(Cl)cc4)cc3)[nH]c2c1	i	.	.	i	.	.	.	.	.
O=C(Oc1ccccc1N1C(=O)C2CCCCC2C1=O)c1ccc(Cl)cc1 (centres undefined)	i	4.6µM*	-1	i	-3%	-11	-1%	-1%	6.5µM*
Cc1cccc(-c2nc(CSc3nncn4c3cc3oc(C)cc34)c(C)o2)c1	i	22%	0	i	5%	.	.	.	.
CCC(O)C1CCN(C(=O)c2cc(COc3ccc4ncccc4c3)on2)CC1 (centres undefined)	i	1.8µM*	1	?	?	-21	-19%	-11%	1.5µM*
COc1ccc(NS(=O)(=O)c2ccc(N3CCOCC3)c(N)c2)cc1	?	3.3µM*	2	18µM*	-17%	-18	-2%	0%	4.1µM*
CC1(C)CC(N2CCCC2)=CC(=[N+]2CCCCC2)C1	5.2µM*	4.1µM*	-1	i	-14%	-18	1%	-5%	5.2µM*
CC(=O)c1cn(CC(=O)Nc2cccc(C)c2C)c2ccccc12	?	5.2µM*	-5	?	-5%	-1	3%	-4%	?
SMILES	KB-3-1 cytotox	Nrf2 inh	PI4K2A block	KB-V1 cytotox	A549 tox-1	Giardia killer	FLuc enzyme inh	A549 tox-2	ARE-Fluc inh
CCc1nc(N)nc(N)c1-c1ccc(N(C)Cc2ccccc2)c([N+](=O)[O-])c1	4.1µM*	1.3µM*	-4	1.8µM*	-13%	-16	-2%	-15%	1.2µM*
NC(=O)C1CCN(c2ncc(-c3cccc(N4CCCC4)c3)s2)CC1	i	.	.	?	.	.	.	.	.
Cc1c(C(C)NC(=O)c2cc(COc3cccc4cnccc34)on2)cnn1C (centres undefined)	21µM*	8.2µM*	3	?	-17%	12	-14%	1%	7.3µM*
CC(=O)C1=C(c2ccccc2)N(C(C)=O)n2c(nnc2C2CCCCC2)S1	.	.	3	.	-15%	.	.	.	.
CCOc1ccc(Oc2ccc(NS(=O)(=O)c3cc(C(=O)O)ccc3Cl)cc2)cc1	i	-17%	4	i	5%	8	.	.	.
Cc1onc(-c2c(F)cccc2Cl)c1C(=O)Nc1nnc(C(F)(F)F)s1	i	1.5µM*	-8	i	?	-11	-2%	-9%	0.12µM*
CCCCN(CC)S(=O)(=O)c1ccc(C(=O)Nc2nnc(-c3cccs3)o2)cc1	8.2µM*	2.3µM*	-4	?	-18%	-7	3%	?	7.3µM*
COc1cc2c(cc1OC)n(CC(=O)c1cc(C)ccc1C)c(=O)n1nc(CCn3nc(C)cc3C)nc21	.	.	-4	.	2%	.	.	.	.
COc1cc(NC(=O)c2cccs2)c(OC)cc1NC(=O)CCC(=O)Nc1ccc2ncccc2c1	i	5.8µM*	0	i	-3%	-14	-13%	2%	-11%
Cc1cc(C2=NNC(=NC3CC3)SC2)c(C)n1-c1ccccc1F	?	0.92µM*	-16	i	-4%	?	3%	-10%	.
Cc1ccc(C(C#N)c2ccc3c(C(F)(F)F)cc(C(F)(F)F)nc3n2)cc1 (centres undefined)	?	?	-4	?	?	-12	.	.	.
